Source: PubChem (National Center for Advancing Translational Sciences (NCATS))
Most compounds without a hit are left out; they make up all but 11% or so of the library.
HPGD block: HPGD (human) dehydrogenase inhibition | P15428 | purified HPGD, NADH fluorescence kinetic, PGE2 substrate | Potency, µM, without a hit: at the top dose activity change, negative = inhibition, most hits filed as inhibitors | hit rate 4.3% among 150,000 | AID 894; note: potency is the fitted concentration of half-maximal effect
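NADH formation kinetics: reaction with 30 uM PGE2 and 1 mM NAD+ (final), 20 nM enzyme, Tris-HCl pH 8 with Tween 20, after 15 min compound preincubation at room temperature. Fluorescence change, last versus first of five reads.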
PNC assembly inh: perinucleolar compartment assembly inhibition. PC3M PTB-GFP, PNC prevalence imaging, 16 h; hits give low values. activity change (PNC), negative = inhibition, % at 10 µM. hit rate 3.1% among 140,000. AID 2417;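 active = readout at or below -70, meaning at least 70% loss of cells showing the perinucleolar compartment, a nuclear body marking cancer cells; inconclusive = readout between -30 and a set limit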;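 note: plate controls were DMSO wells for no effect and camptothecin positive control wells for full effect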
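Compounds are pinned in duplicate onto adhered PC3M cells stably expressing GFP-tagged PTB and incubated 16 h at 37 C. Cells are then fixed, nuclei stained with Hoechst, and PNC-positive cells counted.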
ALDH1A1 inh: inhibitors of human aldehyde dehydrogenase 1A1. Potency, µM (series often up to 75.3 µM), without a hit: at the highest dose activity, negative = inhibition, hits mostly inhibitors. P00352. Purified ALDH1A1, NADH fluorescence, propionaldehyde substrate. hit rate 7.3% among 220,000;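 note: potency is the fitted concentration of half-maximal effect; plate controls were no enzyme wells and a reference inhibitor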
Target sequence (P00352 whole entry, looked up): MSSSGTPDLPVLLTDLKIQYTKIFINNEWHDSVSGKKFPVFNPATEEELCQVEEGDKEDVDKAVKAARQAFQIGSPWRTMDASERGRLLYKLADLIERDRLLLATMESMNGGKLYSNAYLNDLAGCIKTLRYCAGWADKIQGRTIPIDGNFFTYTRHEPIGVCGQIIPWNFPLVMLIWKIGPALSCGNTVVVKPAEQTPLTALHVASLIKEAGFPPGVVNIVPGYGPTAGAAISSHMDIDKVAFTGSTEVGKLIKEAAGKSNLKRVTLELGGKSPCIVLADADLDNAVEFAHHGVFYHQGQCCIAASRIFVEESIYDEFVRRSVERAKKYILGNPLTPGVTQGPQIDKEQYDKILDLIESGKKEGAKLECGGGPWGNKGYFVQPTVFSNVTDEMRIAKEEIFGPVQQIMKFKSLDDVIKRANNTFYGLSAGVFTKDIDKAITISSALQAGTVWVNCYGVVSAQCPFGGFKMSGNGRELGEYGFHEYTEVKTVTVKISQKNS
The depositor's hits bear a star; ? = inconclusive; / = not tested or not shown; ! = a repeat was not active; [ ] = another dose, or the depositor's remark. Unless noted, calls come from the whole dose curve; as a rule, active = well fitted inhibition curve with a large enough effect (not every such curve was filed as active); inconclusive = small, poorly fitted or top-dose-only effect, or another doubt; inactive = no such curve, though single readings can be large or run the other way. Unless noted, % is set by controls: 0 for no effect and ±100 for the full control effect.

SMILES | HPGD block | PNC assembly inh | ALDH1A1 inh
CN(C)CCSCCO | -2.8% | / | 10.7%[13.5 µM]
Oc1ccc(/C=N/NC(=S)Nc2cccnc2)c(O)c1 | ? | 36.7 | -74.2%
Cc1c(C(=O)NCc2ccc3c(c2)OCO3)oc2ccc(S(=O)(=O)N3CCC(C)CC3)cc12 | -27.0% | -100.0* | -6.5%
CCCCS(=O)(=O)N1CCc2nc(-c3ccccc3)c3c(c2C1)CO[C@@H](C)C3 | -12.2% | / | 19.2%[13.5 µM]
C/C(=N/NC(=O)CNc1ccc(Cl)cc1C)c1ccc(C)cc1 | / | / | 3.5%
O=c1c2c3c(sc2ncn1/N=C/c1ccco1)CCCC3 | -3.8% | 22.4 | ?
CCC(=O)Nc1cccc(NC(=S)NC(=O)c2ccc(C)cc2)c1 | / | / | 12.6µM*
C=CS(=O)(=O)c1ccc(Oc2ccc(S(=O)(=O)C=C)cc2)cc1 | -20.0% | -134.0* | 0.0316µM*
Oc1cccc(/C=N/NC(=S)Nc2cccnc2)c1O | 31.6µM* | ? | ?
CCCCOc1ccc(C(=O)NNC(=S)NC(=O)CC)cc1 | -1.7% | ? | -1.6%
O=S(=O)(NCCNc1ncc(C(F)(F)F)cc1Cl)C(F)(F)F | / | / | 13.5%
CCOc1ccc2nc(SCC(=O)c3cccs3)sc2c1 | 5.01µM* | ? | 12.6µM*
CNS(=O)(=O)c1cccc2cccnc12 | -10.2% | 41.5 | 13.7%
COc1ccc(/C=C(\C#N)C(=O)OCC(=O)NCc2ccc(Cl)cc2)cc1 | ? | 37.5 | ?
CCCc1nn(C)c(C(=O)Nc2ccccc2)c1Cl | -5.3% | 37.1 | -10.4%
COCCNC(=S)NN(c1ccccc1)c1ccccc1 | / | / | 31.6µM*
O=C(/C=C/c1cccc([N+](=O)[O-])c1)NCCSCc1cccc(Cl)c1 | ? | -12.3 | ?
CCCCOc1cc(C(=O)NCCN(CC)CC)c2ccccc2n1 | -26.1% | -114.6*! | 1.0%
CCn1c(N)c(C(=O)Nc2ccccc2C(=O)OC)sc1=S | 25.1µM* | -11.1 | 28.2µM*
CCN(C(=O)COC(=O)c1ccc2[nH]c3c(c2c1)CCCC3)C1CCS(=O)(=O)C1 (stereo unspecified) | / | / | 1.9%
CC[C@@H](C)CN1C(=O)N[C@@H](c2ccccc2)C(C(=O)OC)=C1C | -1.5% | / | 11.5%[13.5 µM]
CC(=O)N1CCC(=NNc2ccc(S(=O)(=O)N3CCOCC3)cc2[N+](=O)[O-])CC1 | -10.7% | 1.9 | -0.4%
Cc1ccc2nc(C)c(C(=O)NN=C3CCCCCC3)n2c1 | / | / | 7.94µM*
Cc1cccc(NCc2ccc(O)c3ncccc23)c1 | / | / | 2.82µM*
c1ccc(-n2nnnc2SCc2cn3cccnc3n2)cc1 | ? | -4.2 | ?
SMILES | HPGD block | PNC assembly inh | ALDH1A1 inh
CCCCNC(=O)c1ccc2c(SCC(=O)O)c3c(nc2c1)CCCC3 | 12.6µM* | 20.3 | ?
O=C(COc1ccccc1O)Nc1ccccc1Cl | 17.8µM* | ? | ?
COc1ccc(C2C(C(=O)Nc3cc(OC)c(OC)c(OC)c3)c3ccccc3C(=O)N2C)cc1OC (stereo unspecified) | / | / | 1.6%
Cc1ccc(/C=N/N2CCN(c3ccccn3)CC2)cc1 | / | / | 7.0%
O=C(c1ccco1)N1CCC2(CC1)CCN(c1ccccc1)CC2 | -9.1% | / | ?
CCc1c(O)c2c(c(O)c1C(C)=O)C(=O)c1c(cc(O)c(C(=O)O)c1C(=O)O)C2=O | -11.6% | / | 6.8%[13.5 µM]
FC(F)(F)c1ccccc1-c1nc(N2CCOCC2)c2ccccc2n1 | / | / | -5.5%
CCC(C)O (stereo unspecified) | -6.6% | / | 5.4%
CC(=O)c1cccc(NC(=O)Cn2nc(-c3ccc(Cl)cc3)ccc2=O)c1 | / | / | 7.94µM*
Cc1ccc(C(=O)CSc2nnc(COc3cc(C)cc(C)c3)o2)cc1 | -10.3% | -5.7 | ?
CCc1nnc(NC(=O)COc2ccccc2[N+](=O)[O-])s1 | / | / | -7.5%
C[C@@H](C(=O)Cc1ccc2ccccc2c1)[C@@H]1C[C@@]1(C)[C@@H](NP(=O)(c1ccccc1)c1ccccc1)c1ccccc1 | -15.5% | / | 4.8%
Cc1cccc(C)c1NC(=S)N/N=C/c1c(Cl)cccc1Cl | / | / | -1.0%
Cc1ccc(C(=O)CNc2cccc([N+](=O)[O-])c2)cc1 | / | / | 12.6µM*
Nc1nnc(CSCc2ccc(F)cc2)s1 | 22.4µM* | ? | 10µM*
Cn1cc(Cl)c(C(=O)OCC(=O)Nc2nc(-c3ccc(Br)cc3)cs2)n1 | -8.4% | 61.8 | 13.8%
CCc1cc(=O)oc2cc(C)cc(O)c12 | 28.2µM* | -3.7 | 4.47µM*
C=CCc1ccc(OCC(O)COCC)c(OC)c1 (stereo unspecified) | 0.1% | 17.8 | 28.2µM*
O=C(NN1C(=O)C2C3CCC(O3)C2C1=O)c1ccco1 (stereo unspecified) | 5.9% | 9.2 | 0.8%
Cc1ccc(-c2nn(C)c(=O)c3ccccc23)cc1CN1CCOCC1 | -10.3% | ? | 10.2%
CCCC(=O)Nc1cc(C(=O)O)ccc1S(=O)(=O)c1ccc(C)cc1 | -17.5% | -113.4* | ?
O=S(=O)(CCSc1ccccn1)c1nc2ccccc2s1 | -27.2% | -12.6 | 0.224µM*
c1ccc(SCCSc2ccccc2)cc1 | -11.5% | / | 18.9%
O=C(CC1Nc2c3ccccc3nc(=S)n2C1=O)NC1CCCCC1 (stereo unspecified) | / | / | -3.0%
COc1ccc(CNC(=O)CN(c2ccccc2)S(=O)(=O)N(C)C)cc1 | / | / | 0.7%
SMILES | HPGD block | PNC assembly inh | ALDH1A1 inh
Cn1ccnc1SCC(=O)c1ccc(Br)cc1 | ? | 18.9 | 3.55µM*
C/C(=N/NC(=O)c1ccc(Br)o1)C(C)C | -7.7% | 20.4 | -3.9%
Cc1cc(C)c(NC(=O)C2C3/C=C\CCCCC32)c(C)c1 (stereo unspecified) | 1.0% | -15.4 | 6.0%
O=C(CSc1nc2ccccc2n1S(=O)(=O)c1ccccc1)N1CCCC1 | / | 31.6 | 12.1%
COc1ccc2cc(/C=N/NC(=O)c3c(Cl)cnn3C)c(Cl)nc2c1 | ? | -85.6* | ?
COc1cccc([C@@H]2Oc3ccc(Br)cc3C[C@H]2OC(=O)N[C@H](C)C2CCCCC2)c1 | -10.4% | / | 4.2%
CCN(CC)CCNS(=O)(=O)c1ccc(Cl)cc1 | -7.1% | ? | -5.7%
CN(C)CC(O)CN1C(=O)NC(C)(C)C1=O (stereo unspecified) | / | / | 3.3%
Cc1sc(NC(=O)C2C3CCC(C3)C2C(=O)O)c(C(N)=O)c1-c1ccc(C(C)(C)C)cc1 (stereo unspecified) | -21.5% | ? | ?
Cc1ccc(-c2csc(NC(=O)Cc3ccc(F)cc3)n2)o1 | / | / | 3.55µM*
O=C(c1cc2ccccc2c(=O)o1)N1CCCC1 | -13.2% | 20.2 | -6.6%
CCC(C)NC(=O)c1ccc2c(c1)N(Cc1ccccc1)C(=O)CS2 (stereo unspecified) | / | / | -15.7%
CCOc1ncccc1C(=O)OCc1ccc(C(=O)OC)cc1 | -14.1% | 22.9 | ?
COc1cccc(C2C(C#N)=C(N)Oc3cc(C)[nH]c(=O)c32)c1OC (stereo unspecified) | -13.4% | ? | ?
O=[N+]([O-])c1cccc(-c2nc3ccccc3s/c2=N/O)c1 | / | / | -5.6%
